For some of these results: Potency and affinity values are given separately. Active and inactive are the calls of the source. Unless noted, the rule behind the calls is not given here.
Columns and labels:
[1] = antimalarial activity against Dd2 strain (AID 2302;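 active = growth inhibition above 50% at the single 2 µM test dose, taken to imply half-maximal potency below 2 µM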;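 note: 0% = DMSO untreated growth and 100% = chloroquine plus artemisinin killed control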); details: P. falciparum Dd2 in RBCs, LDH growth readout, 72 h; at 2 µM; hits give high values
[2] = human hepatoma cell viability loss – ATP luminescence, cytotoxicity control for P. falciparum antimalarial project, primary screen (AID 2303;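 active = inhibition above 50%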;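 note: 0% = DMSO wells and 100% = digitonin-killed cells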); details: HepG2 viability, 24-48 h, at 10 µM, hits give high values
[3] = target: L-lactate dehydrogenase (Plasmodium falciparum (isolate CDC / Honduras)) (UniProt Q27743); assay: PfLDH activity inhibition – cell lysate, 3D7 strain, counter-screen for P. falciparum growth inhibition project (AID 2304);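 note: 0% = vehicle and 100% = reference inhibitor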; details: P. falciparum 3D7 crude extract, LDH APAD/NBT absorbance; at 2 µM; hits give high values
[4] = inhibition of 3D7 malaria parasite growth – strain 3D7 (AID 2306);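 note: 0% = DMSO wells and 100% = chloroquine plus artemisinin control wells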; details: P. falciparum 3D7 erythrocytic growth, LDH absorbance, 72 h; at 2 µM; hits give high values
[5] = target: Calcium-dependent protein kinase 1 (Plasmodium falciparum (isolate 3D7)) (UniProt P62344); assay: PfCDPK1 kinase inhibitors, biochemical, TCAMS library (AID 1159585; cut-off not given, nearly all actives have IC50 up to about 0.98 µM;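 note: inhibitors leave more ATP so luminescence rises with inhibition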); details: recombinant PfCDPK1, Kinase-Glo ATP depletion luminescence
[6] = target: Plasmodium falciparum protein kinase 6 (PK6, PF3D7_1337100) (UniProt Q8IDW1); assay: PfPK6 kinase inhibitors, biochemical, TCAMS library (AID 1159586); details: recombinant PfPK6, Kinase-Glo ATP depletion luminescence
[7] = target: Protein kinase 7 (PK7), Plasmodium falciparum 3D7 (PF3D7_0213400) (UniProt Q7YTF7); assay: inhibition of Plasmodium PK7 catalytic activity – biochemical, TCAMS antimalarial set, Kinase-Glo luminescence (AID 1159587); details: recombinant PfPK7, Kinase-Glo ATP depletion luminescence
[8] = target: Calcium-dependent protein kinase 4 (Plasmodium falciparum (isolate 3D7)) (UniProt Q8IBS5); assay: PfCDPK4 kinase inhibitors, biochemical, TCAMS library (AID 1159588; cut-off not given, nearly all actives have IC50 up to about 0.91 µM); details: recombinant PfCDPK4, Kinase-Glo ATP depletion luminescence
Sequence of Calcium-dependent protein kinase 4 (Plasmodium falciparum (isolate 3D7)) (Q8IBS5 whole entry, looked up): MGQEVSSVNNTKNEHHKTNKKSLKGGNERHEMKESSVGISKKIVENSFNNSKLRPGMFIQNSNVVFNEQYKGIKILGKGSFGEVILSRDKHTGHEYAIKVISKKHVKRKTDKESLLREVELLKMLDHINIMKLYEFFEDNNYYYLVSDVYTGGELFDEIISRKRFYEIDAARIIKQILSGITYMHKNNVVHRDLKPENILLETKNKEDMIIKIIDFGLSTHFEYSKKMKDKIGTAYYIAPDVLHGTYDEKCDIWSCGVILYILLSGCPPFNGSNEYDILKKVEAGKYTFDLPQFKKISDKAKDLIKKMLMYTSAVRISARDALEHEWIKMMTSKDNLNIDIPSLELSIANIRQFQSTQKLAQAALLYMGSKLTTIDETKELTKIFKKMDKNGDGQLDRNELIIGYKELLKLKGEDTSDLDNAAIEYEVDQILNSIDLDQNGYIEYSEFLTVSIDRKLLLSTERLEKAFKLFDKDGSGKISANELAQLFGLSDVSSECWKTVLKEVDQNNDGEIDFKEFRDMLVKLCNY

Sequence of L-lactate dehydrogenase (Plasmodium falciparum (isolate CDC / Honduras)) (Q27743 whole entry, looked up): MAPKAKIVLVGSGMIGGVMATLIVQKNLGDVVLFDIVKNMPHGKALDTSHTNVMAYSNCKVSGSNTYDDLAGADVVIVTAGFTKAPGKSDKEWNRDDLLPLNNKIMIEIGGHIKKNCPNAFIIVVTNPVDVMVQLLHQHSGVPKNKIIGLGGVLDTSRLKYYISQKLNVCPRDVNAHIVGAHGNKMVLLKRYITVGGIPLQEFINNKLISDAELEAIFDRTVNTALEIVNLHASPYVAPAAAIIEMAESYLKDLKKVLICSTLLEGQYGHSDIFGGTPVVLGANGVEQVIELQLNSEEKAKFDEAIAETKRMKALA
Sequence of Protein kinase 7 (PK7), Plasmodium falciparum 3D7 (PF3D7_0213400) (Q7YTF7 1-343): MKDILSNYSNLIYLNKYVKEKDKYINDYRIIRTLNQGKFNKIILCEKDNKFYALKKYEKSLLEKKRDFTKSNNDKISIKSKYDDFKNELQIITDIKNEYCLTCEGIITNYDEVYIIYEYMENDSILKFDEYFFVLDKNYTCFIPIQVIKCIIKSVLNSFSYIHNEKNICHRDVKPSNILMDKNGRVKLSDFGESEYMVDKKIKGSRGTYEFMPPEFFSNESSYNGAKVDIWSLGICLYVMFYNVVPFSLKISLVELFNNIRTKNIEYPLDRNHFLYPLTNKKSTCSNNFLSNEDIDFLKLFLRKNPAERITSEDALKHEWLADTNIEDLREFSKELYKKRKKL
Sequence of Calcium-dependent protein kinase 1 (Plasmodium falciparum (isolate 3D7)) (P62344 whole entry, looked up): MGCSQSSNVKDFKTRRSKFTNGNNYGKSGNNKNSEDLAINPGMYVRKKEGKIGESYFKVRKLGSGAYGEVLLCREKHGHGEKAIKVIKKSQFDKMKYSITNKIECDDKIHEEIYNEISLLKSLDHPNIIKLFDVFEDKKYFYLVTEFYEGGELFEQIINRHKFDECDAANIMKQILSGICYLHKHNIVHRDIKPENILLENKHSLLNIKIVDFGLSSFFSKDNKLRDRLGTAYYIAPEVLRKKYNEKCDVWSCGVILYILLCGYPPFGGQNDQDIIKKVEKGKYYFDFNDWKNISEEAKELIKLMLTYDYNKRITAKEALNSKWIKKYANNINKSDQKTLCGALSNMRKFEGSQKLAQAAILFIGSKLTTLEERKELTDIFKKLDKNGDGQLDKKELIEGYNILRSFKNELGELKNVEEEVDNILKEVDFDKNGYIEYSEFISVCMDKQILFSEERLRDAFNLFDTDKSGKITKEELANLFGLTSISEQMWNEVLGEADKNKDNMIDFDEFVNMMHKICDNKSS
Sequence of Plasmodium falciparum protein kinase 6 (PK6, PF3D7_1337100) (Q8IDW1 1-305): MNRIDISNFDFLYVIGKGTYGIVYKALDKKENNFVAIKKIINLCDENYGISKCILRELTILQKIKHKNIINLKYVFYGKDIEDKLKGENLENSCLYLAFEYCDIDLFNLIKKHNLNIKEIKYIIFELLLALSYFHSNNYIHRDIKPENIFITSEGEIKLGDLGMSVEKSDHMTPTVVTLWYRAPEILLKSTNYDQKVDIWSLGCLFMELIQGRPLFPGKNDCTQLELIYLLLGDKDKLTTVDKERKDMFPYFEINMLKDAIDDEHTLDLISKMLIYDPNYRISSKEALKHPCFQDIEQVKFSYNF

CCNc1cc(C(=O)N[C@@H](Cc2ccccc2)[C@H](O)CNC2CCCC2)cc(N2CCCC2=O)c1
inactive: inhibition [2] 8% | inhibition [3] 2% | outcome [5] | outcome [6] | outcome [7] | outcome [8]
active: growth inhibition [1] 98% | growth inhibition [4] 98%

O=C(Nc1ccc2c(c1)OCO2)c1cc(-c2cccnc2)cnc1NCc1ccc2c(c1)OCO2
inactive: growth inhibition [1] 1% | inhibition [2] 2% | inhibition [3] 2% | outcome [5] | outcome [6] | outcome [7] | outcome [8]
active: growth inhibition [4] 87%

CN(C)C(=S)N=Nc1c(O)[nH]c2ccc(OC(F)(F)F)cc12
active: growth inhibition [1] 52% | growth inhibition [4] 93%
inactive: inhibition [2] 36% | inhibition [3] 3% | outcome [5] | outcome [6] | outcome [7] | outcome [8]

S=C(NCCCCCN1CCC(c2c[nH]c3ccccc23)CC1)Nc1ccc(Cl)c(Cl)c1
inactive: growth inhibition [1] 31% | inhibition [3] -3% | outcome [5] | outcome [6] | outcome [7] | outcome [8]
active: inhibition [2] 89% | growth inhibition [4] 101%

NS(=O)(=O)c1ccccc1Nc1nc(Nc2ccc(N3CCOCC3)cc2)nc2c1CCC2
active: growth inhibition [1] 99% | growth inhibition [4] 96%
inactive: inhibition [2] 21% | inhibition [3] -1% | outcome [5] | outcome [6] | outcome [7] | outcome [8]

COc1ccccc1Nc1nc(C)cc(NCc2ccc(-c3c(C)noc3C)cc2)n1
active: growth inhibition [4] 98%
inactive: growth inhibition [1] 13% | inhibition [2] 12% | inhibition [3] -6% | outcome [5] | outcome [6] | outcome [7] | outcome [8]

CC(C)c1ccc(CN2CCC(CNC(=O)c3cc(-c4cccc(C(F)(F)F)c4)cs3)C2)cc1 (stereo not drawn)
inactive: inhibition [2] 36% | inhibition [3] 5% | outcome [5] | outcome [6] | outcome [7] | outcome [8]
active: growth inhibition [1] 60% | growth inhibition [4] 99%

COc1ccc(S(=O)(=O)Nc2ccc(C(=O)NCc3ccccc3C(F)(F)F)cc2)cc1N1CCN(CC2CC2)CC1
inactive: growth inhibition [1] 5% | inhibition [2] 27% | inhibition [3] -3% | outcome [5] | outcome [6] | outcome [7] | outcome [8]
active: growth inhibition [4] 92%

CCC1CCCCN1S(=O)(=O)c1ccc(NC(=O)c2cc(C)on2)cc1 (stereo not drawn)
active: growth inhibition [1] 53% | growth inhibition [4] 86%
inactive: inhibition [2] 0% | inhibition [3] 0% | outcome [5] | outcome [6] | outcome [7] | outcome [8]

CN(C)c1ccc(-c2ccc(C(=O)NC3CCN(Cc4cccc(C(F)(F)F)c4)CC3)s2)cc1
inactive: inhibition [2] 35% | inhibition [3] 0% | outcome [5] | outcome [6] | outcome [7] | outcome [8]
active: growth inhibition [1] 77% | growth inhibition [4] 96%

CC1(C)[C@H]2CC[C@@H](CNc3nc(NCCc4cnc[nH]4)nc(NCc4cc(F)ccc4F)n3)[C@@H]1C2
inactive: inhibition [2] 0% | inhibition [3] 6% | outcome [5] | outcome [6] | outcome [7] | outcome [8]
active: growth inhibition [1] 91% | growth inhibition [4] 100%

CN(CCCNCc1ccc2ccccc2c1)CCCNCc1ccc2ccccc2c1
active: growth inhibition [1] 79% | inhibition [2] 100% | growth inhibition [4] 100%
inactive: inhibition [3] 1% | outcome [5] | outcome [6] | outcome [7] | outcome [8]

Cc1ccccc1C1CCN(C2CCC(NC(=O)c3ccc4c(c3)-c3nocc3C(C)O4)CC2)CC1 (stereo not drawn)
active: inhibition [2] 68% | growth inhibition [4] 88%
inactive: growth inhibition [1] 37% | inhibition [3] 4% | outcome [5] | outcome [6] | outcome [7] | outcome [8]

CCOC(=O)CC[C@H](NC(=O)c1ccc(NS(=O)(=O)c2ccc(-c3cnc(N)[nH]c3=O)cc2)cc1)C(=O)OCC
inactive: growth inhibition [1] 2% | inhibition [2] 5% | inhibition [3] 4% | outcome [5] | outcome [6] | outcome [7] | outcome [8]
active: growth inhibition [4] 95%

CC(C)CCCC(C)(C)NC[C@@H](O)[C@H](Cc1ccccc1)NC(=O)c1cc(NC(C)C)cc(N2CCCCS2(=O)=O)c1
active: growth inhibition [1] 98% | growth inhibition [4] 98%
inactive: inhibition [2] 2% | inhibition [3] -1% | outcome [5] | outcome [6] | outcome [7] | outcome [8]

O=C(Nc1cccc(-c2cccc(-c3nc4ccccc4[nH]3)c2)c1)c1cccnc1
inactive: growth inhibition [1] 14% | inhibition [2] 12% | inhibition [3] -3% | outcome [5] | outcome [6] | outcome [7] | outcome [8]
active: growth inhibition [4] 95%

FC(F)(F)c1ccc(CNC2CCN(CC3CCCCC3)CC2)cc1
active: growth inhibition [4] 87%
inactive: growth inhibition [1] 5% | inhibition [2] 4% | inhibition [3] -4% | outcome [5] | outcome [6] | outcome [7] | outcome [8]

Cc1cc(Cl)c(S(=O)(=O)NC(C)(C)C)cc1OCC(=O)NC1CCCCC1
active: growth inhibition [1] 53% | growth inhibition [4] 93%
inactive: inhibition [2] 10% | inhibition [3] -5% | outcome [5] | outcome [6] | outcome [7] | outcome [8]

Cc1cc(NC(=O)NCCN2CCC(NC(=O)c3ccc(C(F)(F)F)cc3)CC2)c2ccccc2n1
active: growth inhibition [1] 75% | growth inhibition [4] 98%
inactive: inhibition [2] 3% | inhibition [3] -3% | outcome [5] | outcome [6] | outcome [7] | outcome [8]

O=C(Cc1ccccc1)NC(c1ccc(Cl)cc1)c1ccc2cccnc2c1O (stereo not drawn)
active: growth inhibition [1] 64% | inhibition [2] 50% | growth inhibition [4] 93%
inactive: inhibition [3] -2% | outcome [5] | outcome [6] | outcome [7] | outcome [8]

Cc1ccc(-n2c(C)nc3c(Nc4ccc(-c5ccncc5)cc4)ncnc32)c(C)c1
active: growth inhibition [1] 99% | growth inhibition [4] 99%
inactive: inhibition [2] 38% | inhibition [3] -4% | outcome [5] | outcome [6] | outcome [7] | outcome [8]

Nc1nc(N)c2c(ccc3nn(S(=O)(=O)N4CCCC4)cc32)n1
inactive: growth inhibition [1] 0% | inhibition [3] 9% | outcome [5] | outcome [6] | outcome [7] | outcome [8]
active: inhibition [2] 69% | growth inhibition [4] 95%

COc1ccccc1NC(=O)Nc1ccc(-c2ccc(-c3nc4ccc(C(F)(F)F)cc4[nH]3)cc2)cc1
active: growth inhibition [1] 61% | inhibition [2] 52% | growth inhibition [4] 101%
inactive: inhibition [3] 3% | outcome [5] | outcome [6] | outcome [7] | outcome [8]

O=C(NCCN1CCCC1)c1cccc(-c2ccc(-c3nc4ccc(F)cc4[nH]3)s2)c1
active: inhibition [2] 51% | growth inhibition [4] 100%
inactive: growth inhibition [1] 4% | inhibition [3] -1% | outcome [5] | outcome [6] | outcome [7] | outcome [8]

CCC[C@@H]([C@@H](CC1CCCCC1)C(=O)N[C@H](C(=O)Nc1nccs1)C(C)(C)SCCNC(=O)OCC)N(O)C=O
active: growth inhibition [1] 98% | growth inhibition [4] 99%
inactive: inhibition [2] 45% | inhibition [3] 0% | outcome [5] | outcome [6] | outcome [7] | outcome [8]

COc1cc(C(=O)N2CCOC(CCN3CC[C@@H]4c5ccccc5C[C@@H]43)(c3ccc(Cl)c(Cl)c3)C2)cc(OC)c1OC (stereo partly drawn)
active: growth inhibition [1] 82% | growth inhibition [4] 88%
inactive: inhibition [2] 32% | inhibition [3] 1% | outcome [5] | outcome [6] | outcome [7] | outcome [8]

CCCCCN1CCCN(Cc2cccc(NC(=O)c3cc4ccccc4s3)c2)CC1
active: growth inhibition [4] 99%
inactive: growth inhibition [1] 30% | inhibition [2] 29% | inhibition [3] 6% | outcome [5] | outcome [6] | outcome [7] | outcome [8]

O=C(NCCN1CCCC1)c1ccc(-c2ccc(-c3nc4ccccc4[nH]3)s2)cc1
active: growth inhibition [4] 92%
inactive: growth inhibition [1] 3% | inhibition [2] 22% | inhibition [3] -2% | outcome [5] | outcome [6] | outcome [7] | outcome [8]

COc1ccc(C2C(C(=O)Nc3ccc(C)cc3Br)c3ccccc3C(=O)N2C)cc1 (stereo not drawn)
inactive: growth inhibition [1] 2% | inhibition [2] 4% | inhibition [3] 6% | outcome [5] | outcome [6] | outcome [7] | outcome [8]
active: growth inhibition [4] 96%

COc1ccccc1C1CN(CCNC(=O)c2ncc(C)[nH]2)Cc2ccccc2O1 (stereo not drawn)
inactive: inhibition [2] 4% | inhibition [3] 0% | outcome [5] | outcome [6] | outcome [7] | outcome [8]
active: growth inhibition [1] 86% | growth inhibition [4] 90%

CN1CCC(NCCS(=O)(=O)c2cccc(Nc3ccc(-c4cccc(F)c4)cn3)c2)CC1
active: growth inhibition [4] 99%
inactive: growth inhibition [1] -3% | inhibition [2] 27% | inhibition [3] 5% | outcome [5] | outcome [6] | outcome [7] | outcome [8]

CCCCCN1CCCCC(NS(=O)(=O)c2ccc(C(=O)Nc3cccc(C(F)(F)F)c3)cc2)C1 (stereo not drawn)
inactive: growth inhibition [1] 2% | inhibition [2] 14% | inhibition [3] -2% | outcome [5] | outcome [6] | outcome [7] | outcome [8]
active: growth inhibition [4] 93%

COc1cccc(CN2CCCC(CCC(=O)Nc3ccc(C(F)(F)F)cc3)C2)c1O (stereo not drawn)
inactive: inhibition [2] 15% | inhibition [3] -2% | outcome [5] | outcome [6] | outcome [7] | outcome [8]
active: growth inhibition [1] 97% | growth inhibition [4] 98%

CN(C)c1ccc(CN2CCC(NC(=O)c3ccc(-c4cccc(Cl)c4)s3)CC2)cc1
active: inhibition [2] 65% | growth inhibition [4] 93%
inactive: growth inhibition [1] 44% | inhibition [3] -3% | outcome [5] | outcome [6] | outcome [7] | outcome [8]

Clc1nc(Cl)c2c(ccn2Cc2ccccc2)n1
inactive: inhibition [2] -14% | inhibition [3] -11% | outcome [5] | outcome [6] | outcome [7] | outcome [8]
active: growth inhibition [1] 61% | growth inhibition [4] 100%

COc1cc2nc(NCCc3cccc(Cl)c3)nc(NCc3ccccc3)c2cc1OC
active: growth inhibition [1] 101% | inhibition [2] 97% | growth inhibition [4] 101%
inactive: inhibition [3] 0% | outcome [5] | outcome [6] | outcome [7] | outcome [8]

O=C(NCCN1CCCCC1)c1cc2cc(-c3ccccc3)ccc2n1S(=O)(=O)c1ccccc1
active: growth inhibition [4] 90%
inactive: growth inhibition [1] -1% | inhibition [2] 15% | inhibition [3] 2% | outcome [5] | outcome [6] | outcome [7] | outcome [8]

Cc1cc(Cl)ccc1NC(=O)Nc1ccc2nccc(N3CCN(C)CC3)c2c1
active: growth inhibition [1] 74% | growth inhibition [4] 101%
inactive: inhibition [2] -1% | inhibition [3] 1% | outcome [5] | outcome [6] | outcome [7] | outcome [8]

Cc1ccc(C=C2SC(=Nc3ccccc3)NC2=O)c(C)c1
active: growth inhibition [1] 90% | growth inhibition [4] 93%
inactive: inhibition [2] 1% | inhibition [3] -2% | outcome [5] | outcome [6] | outcome [7] | outcome [8]

CC(CCc1ccccc1)NCC(O)c1cccc(C(F)(F)F)c1 (stereo not drawn)
active: growth inhibition [1] 98% | growth inhibition [4] 99%
inactive: inhibition [2] 18% | inhibition [3] 4% | outcome [5] | outcome [6] | outcome [7] | outcome [8]

COc1ccccc1CCNc1nc(C)cc(N[C@@H](CC(C)C)C(=O)Nc2ccccc2)n1
inactive: inhibition [2] 16% | inhibition [3] -2% | outcome [5] | outcome [6] | outcome [7] | outcome [8]
active: growth inhibition [1] 76% | growth inhibition [4] 101%
